The nature of experiment [1]: NCI Yeast Anticancer Drug Screen. Data for the rad50 strain (AID 155).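 Note: 0% = growth of vehicle-only cultures of the same strain.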 The note with it: S. cerevisiae rad50 strain growth inhibition; at 50.0 µM; hits give high values. In outline:
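Inhibition values express reduced yeast growth in compound-treated cultures relative to vehicle-treated controls.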

Experiment [2] is described as follows: NCI Yeast Anticancer Drug Screen. Data for the mec2-1 strain (AID 157). Particulars: S. cerevisiae mec2-1 strain, at 50.0 µM, hits give high values. Put shortly: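 Cells of the genetically defined mec2-1 yeast strain are incubated with test compound. Inhibition of growth is calculated against vehicle-treated controls.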
The nature of experiment [3]: NCI Yeast Anticancer Drug Screen. Data for the sgs1 mgt1 strain (AID 161).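 Note: 0% = growth of cultures given vehicle only.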 The note with it: S. cerevisiae sgs1 mgt1 strain, at 50.0 µM, hits give high values. Put shortly: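 Inhibition of yeast growth, normalised to vehicle-treated controls, is reported for a strain bearing genetic alterations in DNA damage repair.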
Experiment [4] is described as follows: NCI Yeast Anticancer Drug Screen. Data for the cln2 rad14 strain (AID 165).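 Note: 0% = growth equal to vehicle treated cultures.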 Particulars: S. cerevisiae cln2 rad14 strain, at 50.0 µM, hits give high values. In outline:
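The screen exposed genetically defined yeast (cln2 rad14) to test compounds and scored growth inhibition relative to vehicle-treated controls.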

Experiment [5] is described as follows: NCI Yeast Anticancer Drug Screen. Data for the bub3 strain (AID 167). The note with it: S. cerevisiae bub3 mutant strain, at 50.0 µM, hits give high values. In outline: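 Steps: expose the mutant yeast strain to compound; grow alongside vehicle-treated cultures; measure growth; express inhibition against the vehicle cultures.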
A short description of experiment [6]: NCI Yeast Anticancer Drug Screen. Data for the mlh1 rad18 strain (AID 175). The note with it: S. cerevisiae mlh1 rad18 strain growth inhibition; at 50.0 µM; hits give high values. Put shortly:
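Compound-treated yeast growth, normalised to vehicle controls. Strain bears defined DNA repair mutations.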

Compounds without any hit were thinned out: in the full panel of roughly 79,000, 15% have a hit. A number with no mark means an inactive call. The source made the active and inactive calls. Cut-off read from the data, not from the text of the source: active = growth inhibition above about 70%; inactive = the rest.

For the compound `CCOC(=O)C(CCCN=C(N)NC(=O)OCc1ccccc1)NC(=O)C(C(C)C)N1C(=O)c2ccccc2C1=O` (stereo not given), the growth inhibition in experiment [1] was 93% (active); in experiment [2] it was 78.5% (active); in experiment [3], 96.2% (active); in experiment [4] it was 52%; in experiment [5], 48.9%; in experiment [6], 96% (active).

On to `Cn1c(=O)c2[nH]c(SCCc3ccccc3)nc2n(C)c1=O`, for which the growth inhibition in experiment [1] was 0.65%; in experiment [2], 0.05%; in experiment [3] it was 6.15%; in experiment [4], -39.1%; in experiment [5], 10.3%; in experiment [6], -2.75%.

For `CC(=O)Nc1ccccc1NC1CC(C)N(c2ccccc2)N1C(C)=O` (stereo not given), the growth inhibition is -10.9% in experiment [1]; -42.4% in experiment [2]; -40.4% in experiment [3]; -11.5% in experiment [4]; -34.4% in experiment [5]; 1.05% in experiment [6].

Turning to `CC(=O)Oc1c(Cl)c(Cl)c(C#N)c(Cl)c1C#N`, the growth inhibition is 30.4% in experiment [1]; 1.7% in experiment [2]; 26.2% in experiment [3]; 10.8% in experiment [4]; 8.8% in experiment [5]; 26.1% in experiment [6].

As to `Cc1cc(Cl)ccc1OC(=O)NC1CCCCC1`, the growth inhibition in experiment [1] was -2.5%; in experiment [2], 24.4%; in experiment [3] it was -2.35%; in experiment [4], -13.5%; in experiment [5] it was 30.4%; in experiment [6] it was 30.4%.

On to `CC1CNC(=S)N(c2cccc3ccccc23)C1=O` (stereo not given), for which the growth inhibition in experiment [1] was -4.8%; in experiment [2], -1%; in experiment [3], -3.7%; in experiment [4], -5%; in experiment [5] it was -9.35%; in experiment [6], 4.2%.

For the compound `CC1(C)CC(=O)C(/C=N/C(N)=S)=C(O)C1`, the growth inhibition in experiment [1] is -20.3%; in experiment [2], -52.1%; in experiment [3], -13.8%; in experiment [4], 6.2%; in experiment [5], -0.85%; in experiment [6] it was -31.6%.

In the case of `CCOc1ccc(N(O)C(C)=O)cc1`, the growth inhibition is 1.9% in experiment [1]; -10.4% in experiment [2]; 3% in experiment [3]; -43.4% in experiment [4]; -8.75% in experiment [5]; 0% in experiment [6].

For the compound `NC(=O)N1CCCC1`, the growth inhibition in experiment [1] is -1.65%; in experiment [2], 13.1%; in experiment [3], -3.7%; in experiment [4] it was 7.7%; in experiment [5] it was 9.45%; in experiment [6] it was 2.15%.

On to `CCCC(=O)OCCc1ccccc1`, for which the growth inhibition in experiment [1] was 12.8%; in experiment [2], 10.3%; in experiment [3], 16.4%; in experiment [4], -65.5%; in experiment [5], 5.1%; in experiment [6], -26%.

For `O=C(Nc1ccc(Cl)c(Cl)c1)C(Cl)Cl`, the growth inhibition was 23.5% in experiment [1]; 15.1% in experiment [2]; 50.5% in experiment [3]; 30.2% in experiment [4]; 39.1% in experiment [5]; 10.3% in experiment [6].

In the case of `NNc1ncnc2cccc(Cl)c12`, the growth inhibition in experiment [1] is 7.95%; in experiment [2] it was 27.2%; in experiment [3] it was 18.6%; in experiment [4], -24.7%; in experiment [5], 1.8%; in experiment [6], 11.9%.

Regarding `Nc1nc(N)nc(SCC(=O)O)n1`, the growth inhibition is 8.55% in experiment [1]; -23.2% in experiment [2]; 2% in experiment [3]; 3.15% in experiment [4]; -2.05% in experiment [5]; 14.9% in experiment [6].

In the case of `CC(=O)OC1COC(NC(=O)N(CCCl)N=O)C(OC(C)=O)C1OC(C)=O` (stereo not given), the growth inhibition was 6.25% in experiment [1]; 7.55% in experiment [2]; -25.8% in experiment [3]; -11.2% in experiment [4]; -31.2% in experiment [5]; 48.8% in experiment [6].

Regarding `C/C=C/C=C/CC`, the growth inhibition in experiment [1] was 8.75%; in experiment [2], -12.3%; in experiment [3], -5.4%; in experiment [4] it was 16.2%; in experiment [5], 16.9%; in experiment [6], -22.6%.

Regarding `O=C(O)COc1ccccc1F`, the growth inhibition in experiment [1] is -27.9%; in experiment [2], 12.1%; in experiment [3], -14.4%; in experiment [4], -25.9%; in experiment [5], 3%; in experiment [6], -3.85%.

For the compound `NOCc1ccc(OCc2ccccc2)cc1`, the growth inhibition in experiment [1] was 5.75%; in experiment [2] it was 7.3%; in experiment [3], -6.7%; in experiment [4], -18.8%; in experiment [5], -2.4%; in experiment [6] it was -11.5%.

On to `Nc1cccc(Br)n1`, for which the growth inhibition was 16.1% in experiment [1]; -4.9% in experiment [2]; 0.45% in experiment [3]; -51.7% in experiment [4]; 7.1% in experiment [5]; 4.9% in experiment [6].

Take `O=C1C=C(NCCCCC2CCCCC2)c2ccccc2C1=O`: the growth inhibition in experiment [1] is 11.8%; in experiment [2], -3.25%; in experiment [3], 0.15%; in experiment [4] it was 11.2%; in experiment [5] it was -9.3%; in experiment [6] it was -4.6%.

With `C=CCN(C)C(=O)CCCCCCCC1C(CCCCCCCC)C2(Cl)C(Cl)=C(Cl)C1(Cl)C2(Cl)Cl` (stereo not given), the growth inhibition in experiment [1] is 30.7%; in experiment [2] it was 4.35%; in experiment [3], 8.6%; in experiment [4], -20.5%; in experiment [5] it was -1.5%; in experiment [6], -8.35%.

Values taken from PubChem BioAssay (NCI).
